Results: PubChem BioAssay (NCATS)
Records with an inconclusive call do not appear. A call without a number means that no potency is given here. Unmarked numbers belong to inactive results. Active and inactive are the calls of the source. Unless noted, the call rests on the fitted dose curve; in most records, active means well fitted curve in the direction sought with a large enough effect; inconclusive means small, poorly fitted or top-dose-only effect, or another doubt; inactive means no such curve, though single readings can be large; an effect the other way counts as inactive or inconclusive.

Columns and labels:
[1] = qHTS to identify inhibitors of the type 1 interferon - major histocompatibility complex class I in skeletal muscle: primary screen against the NCATS Pharmaceutical Collection (AID 1347407);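 further: luminescence of HiBiT knocked into endogenous HLA-B as interferon-induced MHC class I level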
Procedure, shortened: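 HLA-B HiBiT myoblasts, dexamethasone-free growth medium + 4 ng/ml IFN-b; compounds pinned 1 h after seeding, […] from 46 uM; 24 h, 37 C, 5% CO2; lytic HiBiT detection, 10 min RT, luminescence.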

[2] = target: Protein phosphatase 1D (Homo sapiens) (UniProt O15297); experiment: RapidFire Mass Spectrometry qHTS Assay for Modulators of WT P53-Induced Phosphatase 1 (WIP1) (AID 1347424);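 further: amount of dephosphorylated VEPPL-S-QETFS peptide product formed by WIP1; series mostly up to about 63 µM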
Chain of Protein phosphatase 1D (Homo sapiens) (O15297 whole entry, looked up): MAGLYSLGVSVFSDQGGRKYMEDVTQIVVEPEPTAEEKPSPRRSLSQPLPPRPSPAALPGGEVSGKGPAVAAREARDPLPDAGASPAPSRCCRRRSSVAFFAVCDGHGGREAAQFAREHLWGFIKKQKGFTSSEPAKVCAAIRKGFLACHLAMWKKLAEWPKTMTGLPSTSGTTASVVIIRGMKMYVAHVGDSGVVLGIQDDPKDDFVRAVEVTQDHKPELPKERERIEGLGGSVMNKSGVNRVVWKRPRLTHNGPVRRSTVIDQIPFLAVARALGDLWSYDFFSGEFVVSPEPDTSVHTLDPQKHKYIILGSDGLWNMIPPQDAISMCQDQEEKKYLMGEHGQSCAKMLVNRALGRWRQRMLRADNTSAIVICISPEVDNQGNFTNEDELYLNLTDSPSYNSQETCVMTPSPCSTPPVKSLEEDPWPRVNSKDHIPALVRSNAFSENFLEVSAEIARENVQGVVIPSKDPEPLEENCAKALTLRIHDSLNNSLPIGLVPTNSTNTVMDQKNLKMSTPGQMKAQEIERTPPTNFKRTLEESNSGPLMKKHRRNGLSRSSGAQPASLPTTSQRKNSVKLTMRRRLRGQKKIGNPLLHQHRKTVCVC
Procedure, shortened: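 WIP1 (10 nM final) was preincubated 1 h at room temperature with compounds in Tris-HCl pH 7.5, 30 mM MgCl2, TCEP, EGTA, BSA; 2 uM VEPPL-pS-QETFS phosphopeptide was added for 5 min, quenched with formic acid, and dephosphorylated product quantified by RapidFire MS.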

[3] = Primary qHTS for inhibitors of La Crosse Virus (LACV) - induced cell death in SH-SY5Y cells (AID 1508616);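 further: top concentration of the series differs between compounds; higher means more rescue of cells from virus-induced death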
Procedure, shortened: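 Luminescent ATP readout (ATPLite 1step, 5 min room temperature) measured rescue from LACV-induced death after 6 days of infection at 0.01 MOI; normalized to infected DMSO wells and uninfected DMSO wells.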

[4] = target: Calcium and integrin-binding protein 1 (Homo sapiens) (UniProt Q99828); experiment: Primary qHTS for Identification of Calcium Integrin Binding Protein 1 (CIB1) Competitor (AID 1508620);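 further: GST tagged CIB1 binding a fluorescein labelled alphaIIb integrin peptide tracer; top concentration of the series differs between compounds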
Chain of Calcium and integrin-binding protein 1 (Homo sapiens) (Q99828 whole entry, looked up): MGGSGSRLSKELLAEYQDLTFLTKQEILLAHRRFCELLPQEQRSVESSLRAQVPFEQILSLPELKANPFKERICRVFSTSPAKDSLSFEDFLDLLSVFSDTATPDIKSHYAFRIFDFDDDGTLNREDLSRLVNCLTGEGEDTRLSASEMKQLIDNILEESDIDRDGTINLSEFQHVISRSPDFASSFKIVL
Procedure, shortened: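 Fluorescence polarization competition: CIB1-GST (1 uM final) preincubated with compound 15 min at room temperature, then FITC-labeled alphaIIb peptide (100 nM final) added for another 15 min. Polarization read at Ex 480/Em 540.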

[5] = Primary qHTS for small molecule stabilizers of the endoplasmic reticulum resident proteome: Secreted ER Calcium Modulated Protein (SERCaMP) assay (AID 1508630)
Procedure, shortened: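 GLuc-SERCaMP-expressing SH-SY5Y cells, pretreated 16 h with compound, are challenged with thapsigargin to empty ER calcium stores; after 4 h, coelenterazine is added directly to the medium and luminescence is imaged.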

[6] = A High-Content qHTS Against Drug Library for the Identification of Small Molecules that Inhibit DYT1 Early Onset Primary Dystonia-Associated Cell Pathology (AID 1645839; calls by dose curve; further: potency means the concentration at half of the fitted maximal effect)
Procedure, shortened: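 Readout: %pathology, the punctate EGFP-TorsinA distribution from imaging, as the primary channel and cell count as the toxicity counterscreen. HEK293 Flp-In cells expressing delE TorsinA were induced with tetracycline and treated with compound for 48 h.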

[7] = target: Cytochrome P450 2D6 (Homo sapiens) (UniProt P10635); experiment: Cytochrome P450 family 2 subfamily D member 6 (CYP2D6) small molecule antagonists: luciferase biochemical (cell-free) qHTS assay (AID 1645840; active means well fitted curve in the direction sought with a large enough effect in the repeat runs; an effect the other way counts as inactive or inconclusive; further: nearly all actives have a fitted effect of over 55% in size; further: potency means the concentration at half of the fitted maximal effect)
Chain of Cytochrome P450 2D6 (Homo sapiens) (P10635 whole entry, looked up): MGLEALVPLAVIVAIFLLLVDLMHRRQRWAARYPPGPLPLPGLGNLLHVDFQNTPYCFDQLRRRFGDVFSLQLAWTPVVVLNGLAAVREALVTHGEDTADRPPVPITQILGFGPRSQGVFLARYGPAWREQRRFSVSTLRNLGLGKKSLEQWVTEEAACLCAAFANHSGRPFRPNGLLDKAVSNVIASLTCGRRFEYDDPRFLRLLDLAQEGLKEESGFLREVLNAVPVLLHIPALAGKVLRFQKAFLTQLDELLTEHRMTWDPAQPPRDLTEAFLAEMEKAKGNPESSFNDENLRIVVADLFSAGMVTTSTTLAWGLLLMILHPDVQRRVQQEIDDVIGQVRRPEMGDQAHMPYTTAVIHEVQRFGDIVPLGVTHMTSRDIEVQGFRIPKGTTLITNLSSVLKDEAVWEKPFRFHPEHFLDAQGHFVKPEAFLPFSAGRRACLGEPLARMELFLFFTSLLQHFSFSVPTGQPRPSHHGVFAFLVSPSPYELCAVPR
Procedure, shortened: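 P450-Glo luminescent screen: recombinant CYP2D6 enzyme–proluciferin substrate mix preincubated with compound 10 min at room temperature, then NADPH regeneration added for 1 h at room temperature. Detection reagent added for 20 min; luciferin light read as relative luminescence units.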

[8] = target: Protein phosphatase 1D (Homo sapiens) (UniProt O15297); experiment: Rhodamine-PBP qHTS Assay for Modulators of WT P53-Induced Phosphatase 1 (WIP1) (AID 1347425)
Procedure, shortened: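 5 nM WIP1 + 10 uM Rh-PBP, 50 mM Tris pH 7.5, 30 mM MgCl2, 1 mM TCEP, 0.1 mM EGTA, BSA; cpds pinned, 1 hr RT; + 10 uM phosphopeptide; fluorescence 1-min reads x 11 min; delta = f1 - f0.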

[9] = target: Cytochrome P450 3A4 (Homo sapiens) (UniProt P08684); experiment: Cytochrome P450 family 3 subfamily A member 4 (CYP3A4) small molecule antagonists: luciferase qHTS assay (AID 1645841; active means well fitted curve in the direction sought with a large enough effect in the repeat runs; an effect the other way counts as inactive or inconclusive; further: nearly all actives have a fitted effect of over 45% in size)
Chain of Cytochrome P450 3A4 (Homo sapiens) (P08684 whole entry, looked up): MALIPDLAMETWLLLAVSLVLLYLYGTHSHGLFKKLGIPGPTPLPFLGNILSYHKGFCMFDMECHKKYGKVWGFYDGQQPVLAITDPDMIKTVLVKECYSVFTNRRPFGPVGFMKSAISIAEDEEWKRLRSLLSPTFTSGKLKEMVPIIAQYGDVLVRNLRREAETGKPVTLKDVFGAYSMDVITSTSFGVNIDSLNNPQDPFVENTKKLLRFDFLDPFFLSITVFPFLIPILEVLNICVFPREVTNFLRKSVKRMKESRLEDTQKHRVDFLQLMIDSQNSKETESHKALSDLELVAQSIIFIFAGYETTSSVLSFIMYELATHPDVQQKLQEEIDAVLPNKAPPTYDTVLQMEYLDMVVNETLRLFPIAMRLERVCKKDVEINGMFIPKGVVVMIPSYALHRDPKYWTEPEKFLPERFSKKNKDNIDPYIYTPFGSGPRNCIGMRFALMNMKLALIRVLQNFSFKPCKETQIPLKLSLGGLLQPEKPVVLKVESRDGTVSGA
Procedure, shortened: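 P450-Glo CYP3A4 enzyme with proluciferin substrate was preincubated with DMSO-dissolved compounds for 10 min at room temperature. NADPH regeneration solution started a 1 h reaction. Detection reagent stopped it, and luminescence was read after 20 min.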

[10] = target: Calcium and integrin-binding protein 1 (Homo sapiens) (UniProt Q99828); experiment: Confirmatory qHTS for Identification of Calcium Integrin Binding Protein 1 (CIB1) Competitor (AID 1508617); further: nearly all actives have a fitted effect of over 65% in size
Procedure, shortened: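 Confirmatory qHTS measures displacement of a FITC-alphaIIb peptide (100 nM) from CIB1-GST (1 uM) by fluorescence polarization. Calcium-containing HEPES buffer, pH 7.4; two 15 min room-temperature incubations.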

Q: For `CC(C)C[C@@H](N)C(=O)O`, which outcome [1] is on record?
A: inactive

Q: And the outcome [2]?
A: inactive

Q: And the outcome [3]?
A: inactive

Q: What about the outcome [4] of the same molecule?
A: inactive

Q: What about the outcome [5] of the same molecule?
A: inactive

Q: What about the Potency [6] of the same molecule?
A: inactive

Q: Which outcome [1] does the source give for `CC(C)CCCC(C)CCCC(C)CCCCC(C)CCCC(C)CCCC(C)C` (centres undefined) here?
A: inactive

Q: What about the outcome [2] of the same molecule?
A: inactive

Q: What about the outcome [3] of the same molecule?
A: inactive

Q: What about the outcome [4] of the same molecule?
A: inactive

Q: And the outcome [5]?
A: inactive

Q: And the Potency [6]?
A: inactive

Q: And the Potency [7]?
A: inactive

Q: Which results are given for `O=C(O)CNC(=O)c1ccccc1I`?
A: outcome [1]: inactive; outcome [2]: inactive; outcome [3]: inactive; outcome [4]: inactive; outcome [5]: inactive; Potency [6]: inactive; Potency [7]: inactive

Q: For `NCc1ccc(S(N)(=O)=O)cc1`, which outcome [1] is on record?
A: inactive

Q: And the outcome [2]?
A: inactive

Q: And the outcome [8]?
A: inactive

Q: And the outcome [5]?
A: inactive

Q: And the Potency [6]?
A: inactive

Q: And the Potency [7]?
A: inactive

Q: And the outcome [9]?
A: inactive

Q: Which outcome [1] does the source give for `Cc1cccc(Nc2ccccc2C(=O)O)c1C` here?
A: inactive

Q: What about the outcome [2] of the same molecule?
A: inactive

Q: What about the outcome [8] of the same molecule?
A: inactive

Q: What about the outcome [5] of the same molecule?
A: inactive

Q: And the Potency [7]?
A: inactive

Q: What does the source list for `Cc1cc(=O)[nH]c(=S)[nH]1`?
A: outcome [1]: inactive; outcome [2]: inactive; outcome [8]: inactive; outcome [4]: inactive; Potency [6]: inactive; Potency [7]: inactive

Q: Which outcome [1] does the source give for `O=C(O)c1ccccc1OP(=O)(O)O` here?
A: inactive

Q: What about the outcome [2] of the same molecule?
A: inactive

Q: And the outcome [3]?
A: inactive

Q: What about the outcome [4] of the same molecule?
A: inactive

Q: And the Potency [6]?
A: inactive

Q: And the Potency [7]?
A: inactive

Q: With `CC(=O)Nc1ccc(C(=O)O)cc1` as the molecule, how does the outcome [1] read?
A: inactive

Q: What about the outcome [2] of the same molecule?
A: inactive

Q: What about the outcome [3] of the same molecule?
A: inactive

Q: What about the Potency [6] of the same molecule?
A: inactive

Q: What about the Potency [7] of the same molecule?
A: inactive

Q: Which results are given for `C=CCSCC1Nc2cc(Cl)c(S(N)(=O)=O)cc2S(=O)(=O)N1` (centres undefined)?
A: outcome [1]: inactive; outcome [8]: inactive; outcome [3]: inactive; outcome [4]: inactive; outcome [5]: inactive; Potency [6]: inactive; Potency [7]: inactive

Q: What does the source list for `CC[N+](CC)(CC(=O)Nc1c(C)cccc1C)Cc1ccccc1`?
A: outcome [1]: inactive; outcome [2]: inactive; outcome [3]: inactive; outcome [5]: inactive; Potency [6]: inactive; Potency [7]: inactive

Q: Which outcome [1] does the source give for `C=CCOc1ccccc1OCC(O)CNC(C)C` (centres undefined) here?
A: inactive

Q: What about the outcome [2] of the same molecule?
A: inactive

Q: What about the outcome [3] of the same molecule?
A: inactive

Q: What about the outcome [5] of the same molecule?
A: inactive

Q: What about the Potency [6] of the same molecule?
A: inactive

Q: And the Potency [7]?
A: 13.8 µM (active)

Q: Which outcome [1] does the source give for `CCCCCCCCCCCCCCCCC(C(=O)O)C(O)(CC(=O)O)C(=O)O` (centres undefined) here?
A: inactive

Q: What about the outcome [8] of the same molecule?
A: inactive

Q: And the outcome [3]?
A: inactive

Q: What about the outcome [4] of the same molecule?
A: inactive

Q: What about the outcome [5] of the same molecule?
A: inactive

Q: And the Potency [6]?
A: 7.94 µM (active)

Q: With `Nc1c2c(nc3c1CCC3)CCCC2` as the molecule, how does the outcome [1] read?
A: inactive

Q: What about the outcome [2] of the same molecule?
A: inactive

Q: And the outcome [3]?
A: inactive

Q: And the outcome [4]?
A: inactive

Q: And the outcome [5]?
A: inactive

Q: What about the Potency [6] of the same molecule?
A: inactive

Q: And the Potency [7]?
A: 12.3 µM (active)

Q: Which results are given for `CN(C/C=C/C#CC(C)(C)C)Cc1cccc2ccccc12`?
A: outcome [1]: inactive; outcome [2]: inactive; outcome [3]: inactive; outcome [5]: inactive; Potency [6]: inactive; Potency [7]: 0.0347 µM (active)

Q: For `O=C1c2ccccc2S(=O)(=O)N1CCCCN1CCN(c2ncccn2)CC1`, which outcome [1] is on record?
A: inactive

Q: What about the outcome [8] of the same molecule?
A: inactive

Q: What about the outcome [3] of the same molecule?
A: inactive

Q: What about the outcome [4] of the same molecule?
A: inactive

Q: What about the outcome [5] of the same molecule?
A: inactive

Q: What about the Potency [6] of the same molecule?
A: inactive

Q: What about the Potency [7] of the same molecule?
A: 0.871 µM (active)

Q: Which outcome [1] does the source give for `CCCCCCCCCCCCCCCCN` here?
A: inactive

Q: And the outcome [2]?
A: inactive

Q: What about the outcome [3] of the same molecule?
A: inactive

Q: What about the outcome [4] of the same molecule?
A: inactive

Q: And the outcome [5]?
A: inactive

Q: And the Potency [6]?
A: inactive

Q: And the Potency [7]?
A: inactive

Q: What about the outcome [9] of the same molecule?
A: inactive

Q: Which results are given for `CCC(C)(CN(C)C)OC(=O)c1ccccc1` (centres undefined)?
A: outcome [1]: inactive; outcome [2]: inactive; Potency [6]: inactive

Q: Which results are given for `Cc1cccc(C(=O)O)c1O`?
A: outcome [1]: inactive; outcome [2]: inactive; outcome [3]: inactive; outcome [5]: inactive; Potency [6]: inactive; Potency [7]: inactive

Q: What does the source list for `Cc1c(C(=O)NCCO)[n+](=O)c2ccccc2n1[O-]`?
A: outcome [1]: inactive; outcome [2]: inactive; outcome [3]: inactive; outcome [5]: inactive; Potency [6]: inactive; Potency [7]: inactive; outcome [9]: inactive

Q: What does the source list for `Cc1cc(C)nc(NS(=O)(=O)c2ccc(N)cc2)n1`?
A: outcome [1]: inactive; outcome [8]: inactive; outcome [3]: inactive; outcome [4]: inactive; outcome [5]: inactive; Potency [6]: inactive; Potency [7]: inactive

Q: Which results are given for `O=C(Cn1ccnc1[N+](=O)[O-])NCc1ccccc1`?
A: outcome [1]: inactive; outcome [8]: inactive; outcome [3]: inactive; outcome [4]: inactive; outcome [5]: inactive; Potency [6]: inactive; Potency [7]: inactive

Q: For `CC(=O)Nc1cccc(O)c1`, which outcome [1] is on record?
A: inactive

Q: What about the outcome [2] of the same molecule?
A: inactive

Q: And the outcome [3]?
A: inactive

Q: And the outcome [4]?
A: inactive

Q: What about the outcome [5] of the same molecule?
A: inactive

Q: And the Potency [6]?
A: inactive

Q: What about the Potency [7] of the same molecule?
A: inactive

Q: With `COc1ccccc1OCC(O)CO` (centres undefined) as the molecule, how does the outcome [1] read?
A: inactive

Q: What about the outcome [2] of the same molecule?
A: inactive

Q: What about the outcome [3] of the same molecule?
A: inactive

Q: And the outcome [4]?
A: inactive

Q: What about the Potency [6] of the same molecule?
A: inactive

Q: With `C[N+](C)(C)CC(O)CC(=O)[O-]` (centres undefined) as the molecule, how does the outcome [1] read?
A: inactive

Q: What about the outcome [2] of the same molecule?
A: inactive

Q: What about the outcome [4] of the same molecule?
A: inactive

Q: What about the outcome [5] of the same molecule?
A: inactive

Q: And the Potency [6]?
A: inactive

Q: And the Potency [7]?
A: inactive

Q: For `CC(C(=O)O)c1ccc2c(c1)Cc1cccnc1O2` (centres undefined), which outcome [1] is on record?
A: inactive

Q: What about the outcome [8] of the same molecule?
A: inactive

Q: What about the outcome [3] of the same molecule?
A: inactive

Q: And the outcome [4]?
A: inactive

Q: And the outcome [5]?
A: inactive

Q: What about the Potency [6] of the same molecule?
A: inactive

Q: What about the Potency [7] of the same molecule?
A: inactive

Q: Which outcome [1] does the source give for `O=C(O)Cc1ccc(CCNS(=O)(=O)c2ccc(Cl)cc2)cc1` here?
A: inactive

Q: What about the outcome [8] of the same molecule?
A: inactive

Q: And the outcome [3]?
A: inactive

Q: And the outcome [10]?
A: inactive

Q: And the outcome [5]?
A: inactive

Q: And the Potency [6]?
A: inactive

Q: And the Potency [7]?
A: inactive
